From PubChem
Only some compounds are listed: those with a hit (about 17% of all), similar ones and a draw of the others.
TGFb inhibitor: qHTS for Inhibitors of TGF-b; HepG2 CAGA-GFP TGF-b/SMAD3 reporter, GFP fluorescence, 18 h; TGF-beta stimulated, 500 pg/mL final; Potency, µM (doses to about 46.1 µM), for the others: at the top dose activity, negative = inhibition, hits mostly inhibitors; hit rate 1.2% among 410,000; also: % is scaled to controls: 0 for no effect and ±100 for the full control effect; nearly all actives have a fitted effect of over 65% in size
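TGF-beta reporter screen: HEPG2 CAGA-GFP, 1% FBS, 500 pg/mL TGF-beta final, 18 h; per-cell GFP summed per well; curves fitted and categorized by class.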
HT1080 IDH1KD tx: qHTS for induction of synthetic lethality in tumor cells producing 2HG: qHTS for the HT-1080-IDH1KD cell line; HT-1080 IDH1 knockdown viability, ATP luminescence, 48 h; Potency, µM (top dose mostly 46.1 µM), without a hit: at the highest dose activity, negative = toxicity, actives largely listed as cytotoxic; hit rate 2% among 360,000; AID 686971, 2013;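 also: 0% = DMSO wells and -100% = cell-free medium wells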
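CellTiter-Glo luminescence after 48 h compound exposure at 37 degrees C of IDH1-knockdown HT-1080 cells in 5% FBS RPMI. %Activity scaled between DMSO wells and cell-free media wells, with curves fitted and assigned curve classes.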
HepG2 viability: qHTS for Inhibitors of TGF-b: Cytotox Counterscreen | hit rate 0.76% among 410,000 | HepG2 CAGA-GFP viability, ATP luminescence, 18 h | Potency, µM (top dose mostly 46.1 µM), without a hit: at the top dose activity change, negative = cytotoxicity, hits mostly cytotoxic
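HepG2 CAGA-GFP cells (1000/well, DMEM with 1% FBS) received compound, then TGF-beta at 500 pg/mL final, and were incubated 18 hours at 37 degrees C. Viability was read by CellTiter-Glo luminescence. Media-only wells were set as complete cell-killing and DMSO as no toxicity.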
TDP1 cell noCPT: qHTS for Inhibitors of human tyrosyl-DNA phosphodiesterase 1 (TDP1): qHTS in cells in absence of CPT | DT40 Tdp1-/- hTDP1 cells, no CPT, ATP luminescence, 48 h | Potency, µM (series often up to 46.2 µM), inactives show top-dose activity change, negative = growth inhibition, usual class: inhibitors | hit rate 15% among 420,000 | AID 686978, 2013; also: % is scaled to controls: 0 for no effect and ±100 for the full control effect; nearly all actives have a fitted effect of over 55% in size
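Seeded 400 DT40-hTDP1 cells/well (vehicle DMSO, no 20 nM CPT); pinned compounds; ≥48 hr at 37 °C; CellTiter-Glo luminescence as viability measure.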
DT40 TDP1 CPT: qHTS for Inhibitors of human tyrosyl-DNA phosphodiesterase 1 (TDP1): qHTS in cells in presence of CPT; chicken DT40 Tdp1-/-;hTDP1 cells + 20 nM CPT, ATP luminescence, 48 h; Potency, µM (series often up to 46.2 µM), for the others: at the highest dose activity change, negative = growth inhibition, usual class: inhibitors; hit rate 12% among 420,000; also: % is scaled to controls: 0 for no effect and ±100 for the full control effect; nearly all actives have a fitted effect of over 55% in size
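Chicken DT40 Tdp1-/- cells complemented with human TDP1, 400 cells/well, exposed to compounds plus 20 nM camptothecin for at least 48 h at 37 C; viability read as ATP content by CellTiter-Glo luminescence.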
HT1080-NT tox: qHTS for induction of synthetic lethality in tumor cells producing 2HG: qHTS for the HT-1080-NT fibrosarcoma cell line | Potency, µM (doses to about 46.1 µM), for inactives: at the highest dose activity, negative = less viability, usual class: cytotoxic | HT-1080-NT fibrosarcoma viability, CellTiter-Glo ATP luminescence, 48 h | hit rate 1.6% among 360,000;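 also: NT is the 2HG producing partner of a matched IDH1 knockdown line; 0% = DMSO-treated cells and -100% = media-only wells without cells; nearly all actives have a fitted effect of over 55% in size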
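Luminescent CellTiter-Glo readout after 48 hours of compound exposure at 37 degrees C defined viability of HT-1080-NT cells. Activity was normalized to DMSO wells and cell-free media wells; concentration-response curves were fitted and assigned curve classes.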
Starred values were filed as active, the others as inactive; ! = a repeat was not active; [ ] = another dose, or the depositor's remark. Calls follow the shape of the dose curve; as a rule, active = well fitted curve in the direction sought with a large enough effect; inconclusive = small, poorly fitted or top-dose-only effect, or another doubt; inactive = no such curve, though single readings can be large; an effect the other way counts as inactive or inconclusive. Potency is read from the fitted curve at half-maximal effect.

CC(/C=C/c1ccccc1)=N\NC(=O)c1ccncc1 was read as TGFb inhibitor 16%, HT1080 IDH1KD tx inconclusive, HepG2 viability -15%, TDP1 cell noCPT -14%, DT40 TDP1 CPT -19% and HT1080-NT tox 9%.
For O=C(CC1Oc2ccccc2NC1=O)NCc1ccccc1 (stereo not drawn) the results were TGFb inhibitor -4%, HT1080 IDH1KD tx 5%, HepG2 viability 1%, TDP1 cell noCPT -10%, DT40 TDP1 CPT inconclusive and HT1080-NT tox 4%.
Cc1nc2c(OCCN3C(=O)c4ccccc4C3=O)cccn2c1N(C)C(=O)CCC1CCCC1 was read as TGFb inhibitor 0%, HT1080 IDH1KD tx 22%, HepG2 viability 3%, TDP1 cell noCPT 7%, DT40 TDP1 CPT 4% and HT1080-NT tox 21%.
Screening Cc1ccc(C)c2[nH]c(=O)c(CN(CCN3CCCC3)C(=O)Nc3cccc(Cl)c3)cc12 returned TGFb inhibitor inconclusive, HT1080 IDH1KD tx inconclusive, HepG2 viability -40%, TDP1 cell noCPT 18µM*, DT40 TDP1 CPT 23µM* and HT1080-NT tox inconclusive.
Screening COc1ccc(NC(=O)C2CCN(c3nc4ccccc4[nH]3)CC2)cc1OC returned TGFb inhibitor 0%, HepG2 viability -6%, TDP1 cell noCPT -4% and DT40 TDP1 CPT -4%.
For CCCc1[nH]nc2c1C(c1cc(OC)cc(OC)c1)C(C#N)=C(N)O2 (stereo not drawn) the results were TGFb inhibitor -11%, HT1080 IDH1KD tx 13%, HepG2 viability -14%, TDP1 cell noCPT -13%, DT40 TDP1 CPT -5% and HT1080-NT tox 22%.
O=C1NC2(CCC3(CC2)OCCO3)NN1c1ccccc1 was read as TGFb inhibitor -3%, HT1080 IDH1KD tx 7.3µM*, HepG2 viability -26%, TDP1 cell noCPT -5%, DT40 TDP1 CPT 7% and HT1080-NT tox 6.5µM*.
CCOc1ccc(-n2c(SCc3ccc([N+](=O)[O-])cc3)nnc2-c2ccc(OC)cc2)cc1 was read as TGFb inhibitor -30%, HT1080 IDH1KD tx -17%, HepG2 viability -23%, TDP1 cell noCPT 29µM*, DT40 TDP1 CPT 18µM* and HT1080-NT tox -9%.
For COc1cccc(NC(=O)CN(C)C(=O)CCCc2c[nH]c3ccccc23)c1 the results were TGFb inhibitor 1%, HT1080 IDH1KD tx -16%, HepG2 viability -8%, TDP1 cell noCPT inconclusive, DT40 TDP1 CPT -14% and HT1080-NT tox -3%.
CC(C)C[C@H](CO)N(Cc1ccccc1)S(=O)(=O)N(Cc1ccccc1)[C@@H](CO)CC(C)C was read as TGFb inhibitor inconclusive, HT1080 IDH1KD tx inconclusive, HepG2 viability -111%, TDP1 cell noCPT 12µM*!, DT40 TDP1 CPT 16µM* and HT1080-NT tox inconclusive.
For COc1ccccc1Cc1c(-c2ccco2)nc2ccc(Br)cn12 the results were TGFb inhibitor inconclusive, HT1080 IDH1KD tx inconclusive, HepG2 viability -93%, TDP1 cell noCPT 21µM*, DT40 TDP1 CPT 10µM* and HT1080-NT tox inconclusive.
`O=C(NCCO)C(=O)Nc1cc2c3c(c1)CCC(=O)N3CCC2` gave TGFb inhibitor 4%, HT1080 IDH1KD tx 0%, HepG2 viability -3%, TDP1 cell noCPT -11%, DT40 TDP1 CPT 14% and HT1080-NT tox 13%.
Screening COc1cc(-c2noc(CSc3nc(-c4ccccc4)cc(=O)[nH]3)n2)cc(OC)c1OC returned TGFb inhibitor 0%, HepG2 viability -16%, TDP1 cell noCPT -22% and DT40 TDP1 CPT -8%.
Screening COC(=O)c1ccccc1NC(=O)CSc1c2c(nc3ccc(Cl)cc13)CCCC2 returned TGFb inhibitor -27%, HepG2 viability -14%, TDP1 cell noCPT 12µM* and DT40 TDP1 CPT inconclusive.
COc1cc(CN(CCc2c(C)[nH]c3ccc(C)cc23)C(=S)NC(C)(C)C)cc(OC)c1OC was read as TGFb inhibitor -18%, HT1080 IDH1KD tx -4%, HepG2 viability -24%, TDP1 cell noCPT 16µM*, DT40 TDP1 CPT 21µM* and HT1080-NT tox -20%.
NNC(=O)CN1C(c2ccccc2Br)=Nc2ccc(Br)cc2C1c1ccccc1 (stereo not drawn) was read as TGFb inhibitor -8%, HT1080 IDH1KD tx -12%, HepG2 viability 0%, TDP1 cell noCPT 16µM*, DT40 TDP1 CPT inconclusive and HT1080-NT tox -3%.
`O=C1CSC(=S)N1Nc1ccccc1` gave TGFb inhibitor 14%, HT1080 IDH1KD tx 5.8µM*, HepG2 viability -1%, TDP1 cell noCPT -14%, DT40 TDP1 CPT -14% and HT1080-NT tox inconclusive.
O=c1cc(-c2ccncc2)oc2c1ccc1ccccc12 was read as TGFb inhibitor inconclusive, HT1080 IDH1KD tx -4%, HepG2 viability -5%, TDP1 cell noCPT 23µM*, DT40 TDP1 CPT inconclusive and HT1080-NT tox -18%.
Screening O=c1c(N=Nc2ccc(O)cc2)c(-c2ccccc2)[nH]n1-c1ccc([N+](=O)[O-])cc1 returned TGFb inhibitor 0%, HT1080 IDH1KD tx -17%, HepG2 viability -1%, TDP1 cell noCPT 16µM*, DT40 TDP1 CPT inconclusive and HT1080-NT tox -24%.
Screening CC1(C(=O)NS(=O)(=O)c2ccc(Cl)cc2)CCN1C(=O)C1CC1 (stereo not drawn) returned TGFb inhibitor -1%, HT1080 IDH1KD tx 17%, HepG2 viability 5%, TDP1 cell noCPT 0%, DT40 TDP1 CPT -20% and HT1080-NT tox 7%.
`COc1ccc(-n2cc(-c3ccccc3)c3c(N4CCOCC4)ncnc32)cc1` gave TGFb inhibitor inconclusive, HT1080 IDH1KD tx inconclusive, HepG2 viability 11%, TDP1 cell noCPT 18µM*, DT40 TDP1 CPT inconclusive and HT1080-NT tox inconclusive.
COc1cc2c(cc1OC)C(C)N(Cc1ccc3c(c1)OCO3)CC2 (stereo not drawn) was read as TGFb inhibitor -7%, HT1080 IDH1KD tx -24%, HepG2 viability -24%, TDP1 cell noCPT 18µM*, DT40 TDP1 CPT inconclusive and HT1080-NT tox -19%.
Screening COc1ccc(NC(=O)c2nc3nc(C)cc(C(F)F)n3n2)c(C)c1 returned TGFb inhibitor 5%, HepG2 viability -15%, TDP1 cell noCPT -1% and DT40 TDP1 CPT -4%.
For COCC(=O)Nc1ccc(S(=O)(=O)NCC2CCCO2)cc1 (stereo not drawn) the results were TGFb inhibitor -8%, HT1080 IDH1KD tx 4%, HepG2 viability 4%, TDP1 cell noCPT -3%, DT40 TDP1 CPT 6% and HT1080-NT tox 0%.
